# SMARCA2 act – increases SMARCA2 function in MMTV reporter cells; MG213 cells, MMTV-luciferase reporter, dexamethasone, overnight; AID 652017; activation, % at 9.1 µM; actives 1% (n = 370,000); in the data active means activation above about 7.8%
# esBAF inh – blocks esBAF chromatin remodeling in mouse ES cells; Bmi1-luciferase knock-in reporter, 24 h; 100% = twice the neutral-well signal; reporter increase, % at 12.5 µM; actives 2% (n = 350,000); AID 602393; in the data active means activation above about 40%; inconclusive means no clear call, values can overlap the other calls;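 further: a rise in the Bmi1 reporter signal indicates esBAF inhibition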
# Gli-Sufu antag – blocks Gli-Sufu signaling in a luciferase reporter. Sufu-KO-LIGHT fibroblasts, Gli luciferase reporter luminescence. inhibition, % at 5 µM. actives 0.74% (n = 340,000). AID 588413;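 active means inhibition above about 55%, limit read from the data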
# 697 NFkB inh – lowers PMA/ionomycin-induced NF-kB signal in 697 B cells; 697 B-cell NF-kB luciferase reporter, 16 h; inhibition, % at 4 µM; actives 0.33% (n = 330,000); AID 435022; in the data active means inhibition above about 35%
# Jurkat NFkB inh – lowers PMA/ionomycin-induced NF-kB signal in Jurkat cells; PMA/ionomycin-induced NF-kB luciferase reporter, luminescence; inhibition, % at 4 µM; actives 0.53% (n = 330,000); AID 435003; in the data active means inhibition above about 50%
# A number is an active result; i = inactive; ? = inconclusive; nt = no result shown. In the library only some 3.3% were active in any assay of this set; here they are far more common.
SMILES,SMARCA2 act,esBAF inh,Gli-Sufu antag,697 NFkB inh,Jurkat NFkB inh
O=C(O)c1ccc(NC2=Nc3cccc4cccc2c34)cc1,i,nt,i,nt,nt
CC1CCCCN1C(=O)CSc1nnc(-c2cccs2)o1 (stereo not drawn),i,i,i,i,i
Cc1cc(NS(=O)(=O)c2ccc(NC(=O)Nc3ccc4c(c3)OCO4)cc2)no1,i,42,i,i,i
COCc1cn(CC[C@H]2CC[C@H](NC(=O)Nc3ccc(Cl)cc3)[C@@H](CO)O2)nn1,nt,i,nt,nt,nt
COc1ccc(NC(=O)Nc2ccc3c(c2)C(=O)N([C@H](C)CO)C[C@@H](C)[C@H](CN(C)S(=O)(=O)c2ccc(OC)cc2)O3)cc1,nt,i,nt,nt,nt
COc1ccc(/C=C2\CCc3ccccc3C2=O)cc1Cn1nc(C)cc1C,i,i,i,i,i
Cc1cccc(NC(=O)c2ccc3c(c2)OCCO3)c1C,i,55,i,i,i
Cc1cnn(C(=S)NCCc2ccccc2)c1,i,45.7,i,i,i
COc1ccc(/C(N)=N/OC(=O)C2CCCCC2)cc1,i,60.7,i,i,i
c1ccc2nc(-c3nc4ccccc4o3)ccc2c1,i,i,i,i,i
Cc1sc(NC(=O)c2cccs2)c(C(N)=O)c1C,i,88,i,i,i
C[C@@H]1CN([C@H](C)CO)C(=O)c2cc(NS(=O)(=O)c3cn(C)cn3)ccc2O[C@@H](C)CCCCO[C@@H]1CN(C)CC1CCCCC1,nt,i,nt,nt,nt
Cc1ccc(C(=O)C2CCN(C(=S)NCC3CCCO3)CC2)cc1 (stereo not drawn),i,i,i,i,i
CO[C@@H]1CC[C@@H]2CCN(C)C(=O)[C@H](C)N(C)C(=O)c3cc(C#N)ccc3OC[C@H]1O2,nt,i,nt,nt,nt
C[C@H]1CN([C@@H](C)CO)C(=O)c2cccc(NS(=O)(=O)c3cccs3)c2O[C@@H]1CN(C)C(=O)NC1CCCCC1,nt,i,nt,nt,nt
Cn1c(=O)c2c(nc(SCCN3CCOCC3)n2Cc2ccc(F)cc2)n(C)c1=O,i,56,i,i,i
CCOC(=O)c1ccc2c(c1)NCc1cccc(OC)c1O2,i,58,i,i,i
COc1ccccc1Nc1ncc(-c2cccs2)s1,i,54,i,i,i
COc1cc(NC(=O)c2cccs2)ccc1NC(=O)c1ccco1,i,92,i,i,i
CS(=O)(=O)Nc1ccc2c(c1)[C@@H]1C[C@H](CC(=O)N3CCOCC3)O[C@H](CO)[C@@H]1O2,nt,i,nt,nt,nt
Cc1cccc(OCC(O)Cn2c(=N)n(CCN3CCCCC3)c3ccccc32)c1 (stereo not drawn),7.8,i,i,i,i
Cc1ccc(NC(=S)NNC(=S)Nc2ccc(C)cc2)cc1,i,nt,i,nt,nt
CC1CC(C)CN(CCCNC(=O)c2ccc3nc(N4CCCCC4)sc3c2)C1 (stereo not drawn),i,55,i,i,i
CCCNC(=O)Nc1ccc2c(c1)C(=O)N(C)[C@@H]1CC[C@@H](CC(=O)NCc3ccccc3)O[C@@H]1CO2,nt,i,nt,nt,nt
CCC(=O)Nc1cccc(NC(=S)NC(=O)c2ccc(Cl)cc2)c1,i,61,i,i,i
SMILES,SMARCA2 act,esBAF inh,Gli-Sufu antag,697 NFkB inh,Jurkat NFkB inh
Cc1cc(C)cc(NCc2cc(=O)oc3cc(-c4ccccc4)c(O)cc23)c1,i,nt,i,i,i
COc1ccccc1/C=C/c1nc(S(=O)(=O)c2ccccc2)c(N(C)C)o1,i,i,i,i,i
CN(C)c1ccc(C(=O)c2ccc(O)cc2O)cc1,i,55,i,i,i
COc1ccc(NC(=O)N(C)C[C@@H]2Oc3ccc(NC(=O)NC(C)C)cc3C(=O)N([C@@H](C)CO)C[C@H]2C)cc1,nt,i,nt,nt,nt
COc1ccc(N2C(=O)c3cccc4cccc(c34)C2=O)cc1,i,i,i,i,i
Cc1ccc2c(c1)N=C(c1ccc(Cl)cc1)CO2,i,49,i,i,i
COc1ccc(CCCc2n[nH]c(=S)o2)cc1,i,i,i,i,i
CCOC(=O)Cn1c(=O)sc2ccccc21,i,i,i,i,i
Cc1ccc(-n2nnc(-c3ccnc4ccccc34)n2)cc1,i,69,i,i,i
COc1ccc(Cc2nc3ccc(C(=O)N(C)CCn4ccnc4)cc3o2)cc1OC,i,48,i,i,i
COC(=O)C[C@@H]1CC[C@H]2[C@H](COc3ccc(NC(=O)c4ccccc4OC)cc3C(=O)N2C)O1,nt,i,nt,nt,nt
Cc1noc(C(=O)Nc2cc(Cl)ccc2O)c1Cl,i,i,i,i,i
COc1ccccc1C(=O)Nc1nc2ccc(S(C)(=O)=O)cc2s1,i,49,i,i,i
CCC(=O)N(C)C[C@@H]1Oc2cc(C#CC3(O)CCCC3)ccc2S(=O)(=O)N([C@H](C)CO)C[C@@H]1C,nt,i,nt,nt,nt
Cc1cc(C(=O)Cn2nc(C(=O)O)c3ccccc3c2=O)c(C)n1-c1ccc(F)cc1,i,48,i,i,i
CC(=O)N(C)C[C@H]1Oc2ncc(C#Cc3ccncc3)cc2C(=O)N([C@@H](C)CO)C[C@@H]1C,nt,i,nt,nt,nt
CSc1ccccc1OCc1cc(C(=O)NC(C)c2cnn(C)c2)no1 (stereo not drawn),i,54,i,i,i
Cc1noc(C)c1NC(=O)N(C)C[C@@H]1Oc2c(cccc2N(C)C)C(=O)N([C@@H](C)CO)C[C@H]1C,nt,i,nt,nt,nt
COc1ccc(/C(N)=N/OC(=O)CC2CCCCC2)cc1OC,i,i,i,i,i
CC(Oc1ccccc1)C(=O)Nc1cccc(-c2nc3ccccc3[nH]2)c1 (stereo not drawn),i,46,i,i,i
CCc1ccccc1NC(=O)COc1ccc2c(c1)OCO2,i,nt,i,i,i
CC(C)N(C(=O)[C@H]1C[C@H](CC(=O)NCc2ccco2)C(=O)N2CCc3c([nH]c4cc(CCC(=O)N(C)C)ccc34)[C@]12C)C(C)C,7.9,i,i,i,nt
CCCOc1ccc(N2C(=O)CC(SCC(N)C(=O)OCC)C2=O)cc1 (stereo not drawn),i,i,i,i,i
O=C(c1cnn(-c2ccccc2)c1)c1cc(F)ccc1O,i,89,i,i,i
CNC[C@@H]1OCCCC[C@H](C)Oc2ccc(NC(=O)Nc3ccc(OC)cc3)cc2C(=O)N([C@@H](C)CO)C[C@@H]1C,nt,i,nt,nt,nt
SMILES,SMARCA2 act,esBAF inh,Gli-Sufu antag,697 NFkB inh,Jurkat NFkB inh
COc1ccc(C#Cc2ccc3c(c2)[C@H]2[C@H](CCN2S(=O)(=O)c2ccc(OC)cc2)[C@@H](CO)N3C)cc1,nt,i,nt,nt,nt
COc1ccc(C(=O)Nc2ccccc2C(=O)Nc2ccccc2)cc1,i,46,nt,nt,nt
O=C(O)c1ccc2oc(SCC(=O)N3CCCCC3)nc2c1,i,59,i,i,i
COCC(=O)Nc1ccc2c(c1)C(=O)N(C)C[C@@H](OC)[C@H](C)CN(Cc1cccc(F)c1)[C@H](C)CO2,nt,i,nt,nt,nt
C[C@H](CO)N1C[C@H](C)[C@H](CN(C)Cc2ccncc2)Oc2ccc(NS(=O)(=O)c3ccc(Cl)cc3)cc2C1=O,nt,i,nt,nt,nt
CN1CCN(C(=O)C[C@@H]2C=C[C@H](NC(=O)Cc3ccccn3)[C@H](CO)O2)CC1,nt,i,nt,nt,nt
CCOC(=O)c1cccc(NC(=O)c2cc3ccccc3o2)c1,i,46,i,i,i

# Compound activity as filed in PubChem BioAssay.
